Values joined by “and” are separate entries in the source; they are usually repeats but may differ in a detail not shown here. Equal values may be shown once.

Common to all, as to settings: Compound concentration 20.0 uM
For test [1], the target named is Tyrosine-protein kinase ABL1 (Homo sapiens) (UniProt P00519).
For test [2], the target named is Bromodomain-containing protein 4 (Homo sapiens) (UniProt O60885).
The target of test [3] is Cyclin-dependent kinase 2 (Homo sapiens) (UniProt P24941).
Test [4] addresses Casein kinase I isoform delta (Homo sapiens) (UniProt P48730).
Test [5] addresses Glycogen synthase kinase-3 beta (Homo sapiens) (UniProt P49841).
Test [6] addresses Mitogen-activated protein kinase 1 (Homo sapiens) (UniProt P28482).
Test [7] concerns the target T1, Aurora kinase A (Homo sapiens) (UniProt O14965).
T1 sequence (whole entry): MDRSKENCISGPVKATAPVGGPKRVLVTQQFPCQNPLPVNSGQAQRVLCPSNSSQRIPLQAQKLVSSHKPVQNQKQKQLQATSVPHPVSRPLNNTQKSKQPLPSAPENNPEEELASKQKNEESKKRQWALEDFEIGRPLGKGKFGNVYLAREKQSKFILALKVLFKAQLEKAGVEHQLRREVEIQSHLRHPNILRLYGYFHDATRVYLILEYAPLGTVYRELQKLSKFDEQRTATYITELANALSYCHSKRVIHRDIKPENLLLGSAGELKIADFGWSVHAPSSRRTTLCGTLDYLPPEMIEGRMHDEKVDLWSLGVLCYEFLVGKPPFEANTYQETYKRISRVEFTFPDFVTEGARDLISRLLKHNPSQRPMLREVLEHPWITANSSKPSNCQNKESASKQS

For test [8], the target named is T2, Transcription intermediary factor 1-alpha (Homo sapiens) (UniProt O15164).
T2 sequence (whole entry): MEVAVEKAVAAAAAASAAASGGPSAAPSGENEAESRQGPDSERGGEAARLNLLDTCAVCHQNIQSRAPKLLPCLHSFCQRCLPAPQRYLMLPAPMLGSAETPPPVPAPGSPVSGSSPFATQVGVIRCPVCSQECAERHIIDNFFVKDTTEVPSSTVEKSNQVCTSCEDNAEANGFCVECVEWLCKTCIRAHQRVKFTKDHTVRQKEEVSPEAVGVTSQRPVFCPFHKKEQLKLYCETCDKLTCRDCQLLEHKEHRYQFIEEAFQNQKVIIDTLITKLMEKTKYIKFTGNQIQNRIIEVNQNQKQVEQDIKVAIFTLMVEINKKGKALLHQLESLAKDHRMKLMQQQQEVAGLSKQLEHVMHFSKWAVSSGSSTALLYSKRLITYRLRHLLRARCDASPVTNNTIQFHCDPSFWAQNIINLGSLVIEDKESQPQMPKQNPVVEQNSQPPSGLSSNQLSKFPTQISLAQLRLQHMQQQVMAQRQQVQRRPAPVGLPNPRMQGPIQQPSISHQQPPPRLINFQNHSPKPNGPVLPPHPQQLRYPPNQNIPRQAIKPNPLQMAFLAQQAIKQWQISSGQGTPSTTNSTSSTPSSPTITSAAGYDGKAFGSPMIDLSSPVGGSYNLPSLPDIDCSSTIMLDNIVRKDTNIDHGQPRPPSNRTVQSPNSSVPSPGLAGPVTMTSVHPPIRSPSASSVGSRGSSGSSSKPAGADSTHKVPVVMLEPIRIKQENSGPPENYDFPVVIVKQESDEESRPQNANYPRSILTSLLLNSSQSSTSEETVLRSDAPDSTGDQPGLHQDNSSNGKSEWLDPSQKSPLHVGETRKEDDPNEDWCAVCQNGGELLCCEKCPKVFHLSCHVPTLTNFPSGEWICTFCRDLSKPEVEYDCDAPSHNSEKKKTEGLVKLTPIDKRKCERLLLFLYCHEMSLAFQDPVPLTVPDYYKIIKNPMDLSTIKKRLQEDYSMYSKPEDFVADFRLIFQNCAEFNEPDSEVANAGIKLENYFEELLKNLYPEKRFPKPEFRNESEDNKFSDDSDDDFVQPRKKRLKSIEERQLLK

Chain of Casein kinase I isoform delta (Homo sapiens) (P48730 whole entry, looked up, canonical isoform): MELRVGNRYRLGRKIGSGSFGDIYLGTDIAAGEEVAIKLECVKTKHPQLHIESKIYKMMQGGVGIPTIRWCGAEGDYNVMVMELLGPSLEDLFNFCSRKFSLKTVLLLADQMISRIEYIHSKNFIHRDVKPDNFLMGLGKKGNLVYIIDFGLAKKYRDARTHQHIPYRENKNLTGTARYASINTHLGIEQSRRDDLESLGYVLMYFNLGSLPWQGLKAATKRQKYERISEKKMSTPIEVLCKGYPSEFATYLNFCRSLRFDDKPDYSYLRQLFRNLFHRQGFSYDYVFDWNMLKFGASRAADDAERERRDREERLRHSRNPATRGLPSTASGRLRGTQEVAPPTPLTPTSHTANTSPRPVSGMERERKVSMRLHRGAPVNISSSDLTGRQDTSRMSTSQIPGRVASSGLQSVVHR
Chain of Tyrosine-protein kinase ABL1 (Homo sapiens) (P00519 whole entry): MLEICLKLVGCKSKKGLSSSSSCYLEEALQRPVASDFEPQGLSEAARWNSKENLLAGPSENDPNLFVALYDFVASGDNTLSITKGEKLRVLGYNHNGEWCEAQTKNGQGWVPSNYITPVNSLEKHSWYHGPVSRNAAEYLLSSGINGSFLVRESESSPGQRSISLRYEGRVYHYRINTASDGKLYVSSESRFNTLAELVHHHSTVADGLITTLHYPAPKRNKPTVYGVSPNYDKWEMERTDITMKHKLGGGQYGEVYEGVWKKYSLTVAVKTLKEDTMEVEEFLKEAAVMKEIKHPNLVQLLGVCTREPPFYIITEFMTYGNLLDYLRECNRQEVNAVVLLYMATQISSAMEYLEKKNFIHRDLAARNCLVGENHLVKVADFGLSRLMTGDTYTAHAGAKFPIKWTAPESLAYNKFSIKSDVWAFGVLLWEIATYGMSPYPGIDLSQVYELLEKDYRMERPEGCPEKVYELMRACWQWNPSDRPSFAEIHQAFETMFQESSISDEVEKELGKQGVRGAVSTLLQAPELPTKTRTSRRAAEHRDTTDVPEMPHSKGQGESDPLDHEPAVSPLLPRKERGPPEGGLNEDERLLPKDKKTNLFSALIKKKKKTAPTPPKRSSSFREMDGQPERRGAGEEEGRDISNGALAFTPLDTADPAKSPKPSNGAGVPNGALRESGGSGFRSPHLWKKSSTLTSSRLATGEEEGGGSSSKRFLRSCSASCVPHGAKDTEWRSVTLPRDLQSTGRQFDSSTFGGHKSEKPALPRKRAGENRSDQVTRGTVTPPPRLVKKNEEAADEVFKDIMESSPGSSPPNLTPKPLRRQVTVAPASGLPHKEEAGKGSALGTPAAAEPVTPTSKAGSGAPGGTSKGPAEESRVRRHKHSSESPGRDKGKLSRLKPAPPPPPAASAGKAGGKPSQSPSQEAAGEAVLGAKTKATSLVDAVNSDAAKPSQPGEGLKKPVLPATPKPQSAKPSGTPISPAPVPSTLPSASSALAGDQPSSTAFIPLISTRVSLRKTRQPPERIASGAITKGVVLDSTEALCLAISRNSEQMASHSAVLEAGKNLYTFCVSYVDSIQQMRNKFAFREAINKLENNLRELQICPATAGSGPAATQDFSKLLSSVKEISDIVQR
Chain of Glycogen synthase kinase-3 beta (Homo sapiens) (P49841 whole entry, looked up): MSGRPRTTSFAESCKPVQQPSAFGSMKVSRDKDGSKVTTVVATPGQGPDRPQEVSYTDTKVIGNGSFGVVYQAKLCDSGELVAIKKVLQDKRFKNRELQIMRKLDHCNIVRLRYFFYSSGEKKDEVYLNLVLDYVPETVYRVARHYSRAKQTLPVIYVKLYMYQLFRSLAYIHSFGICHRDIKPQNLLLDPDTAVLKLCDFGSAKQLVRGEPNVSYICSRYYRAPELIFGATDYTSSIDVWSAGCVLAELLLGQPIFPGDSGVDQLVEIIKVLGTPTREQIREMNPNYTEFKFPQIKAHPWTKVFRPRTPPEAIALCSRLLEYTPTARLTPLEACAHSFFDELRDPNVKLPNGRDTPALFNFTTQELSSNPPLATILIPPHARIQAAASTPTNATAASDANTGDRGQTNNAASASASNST
Chain of Mitogen-activated protein kinase 1 (Homo sapiens) (P28482 whole entry): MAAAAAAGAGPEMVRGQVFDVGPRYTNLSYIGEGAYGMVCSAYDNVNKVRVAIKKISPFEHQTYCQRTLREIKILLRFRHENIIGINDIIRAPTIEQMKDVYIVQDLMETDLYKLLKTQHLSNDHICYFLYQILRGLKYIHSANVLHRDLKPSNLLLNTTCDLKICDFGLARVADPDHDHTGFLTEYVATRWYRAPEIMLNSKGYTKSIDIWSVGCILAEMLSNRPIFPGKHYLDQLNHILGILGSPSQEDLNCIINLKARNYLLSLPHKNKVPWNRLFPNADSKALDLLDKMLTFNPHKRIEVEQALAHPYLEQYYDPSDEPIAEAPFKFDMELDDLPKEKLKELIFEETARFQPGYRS

Turning to `CCO/N=C1\c2ccccc2-c2nc(C#N)c(C#N)nc21`, the ΔTm in test [1] is 0.39 °C and 0.29 °C; in test [2], -1.18 °C and -1.1 °C; in test [3], 0.59 °C and 0.08 °C; in test [4], -1.52 °C and -1.06 °C; in test [5], 0.4 °C and -0.71 °C; in test [6] it was -0.11 °C and -0.98 °C. The thermal shift (ΔTm) was -2.42 °C and -1.91 °C in test [7]; 0.92 °C and 0.33 °C in test [8].

For `CN(C)NC(=O)CCC(=O)O`, the ΔTm in test [1] was 0.19 °C; in test [2], -2.43 °C; in test [3] it was -0.11 °C; in test [4], -0.1 °C; in test [5] it was -0.76 °C; in test [6], 0.1 °C. Moreover, the ΔTm was -2.27 °C in test [7] and -0.24 °C in test [8].

As to `COc1ccc(C(CN(C)C)C2(O)CCCCC2)cc1` (stereo not given), the ΔTm in test [1] was 0.51 °C; in test [2] it was -2.55 °C; in test [3] it was -0.01 °C; in test [4], -0.1 °C; in test [5], -0.27 °C; in test [6], 0.12 °C. For the same compound, the results for the ΔTm in test [7] and in test [8] were -1.68 °C and -0.25 °C, respectively.

For `O=C(NCCCCc1ccccc1)n1c(=O)oc2cc(-c3ccc(F)cc3)ccc21`, the ΔTm is 0.52 °C in test [1]; -2.75 °C in test [2]; 0.86 °C in test [3]; -0.19 °C in test [4]; 0.3 °C in test [5]; 0.07 °C in test [6]. In addition, the values for the ΔTm in test [7] and in test [8] were -1.29 °C and 0.81 °C, respectively.

`Cc1ccc(N2C(=O)/C(=C/C=C/c3ccco3)C(=O)NC2=S)cc1Cl`: the ΔTm in test [1] is 0.75 °C; in test [2] it was -2.47 °C; in test [3] it was -0.73 °C; in test [4], 0.31 °C; in test [5] it was -1.52 °C; in test [6] it was -1.33 °C. In addition, the ΔTm was -0.68 °C in test [7] and -2.21 °C in test [8].

As for `N#Cc1ccc([C@H]2CCCC[C@H]2O)cc1C(F)(F)F`, the ΔTm in test [1] was 0.55 °C; in test [2], -1.51 °C; in test [3], 0.11 °C; in test [4], 0.3 °C; in test [5] it was -0.43 °C; in test [6], -0.24 °C. The figures for the ΔTm in test [7] and in test [8] were -1.09 °C and -1.04 °C, respectively.

With `N[C@H]1CC[C@H](N[C@@H]2C[C@H]2c2ccccc2)CC1`, the ΔTm in test [1] is 0.04 °C; in test [2] it was -1.89 °C; in test [3] it was 0.04 °C; in test [4], -0.14 °C; in test [5], -0.74 °C; in test [6] it was 0 °C. The ΔTm was -1.42 °C in test [7] and 0.93 °C in test [8].

`CNC(=O)c1cc(C(=O)NC2CC2)cn(Cc2ccccc2)c1=O`: the ΔTm was 0.09 °C in test [1]; -0.92 °C in test [2]; 0.1 °C in test [3]; -0.13 °C in test [4]; -0.62 °C in test [5]; 0.15 °C in test [6]. In addition, the ΔTm in test [7] is -2.45 °C; in test [8], 0.41 °C.

As to `COc1cc(C)[nH]c(=O)c1CNC(=O)c1c(C)n([C@H](C)C2CCOCC2)c2ccccc12`, the ΔTm was 0.28 °C in test [1]; -1.94 °C in test [2]; 0.11 °C in test [3]; 0.07 °C in test [4]; -0.59 °C in test [5]; -0.18 °C in test [6]. Further, the ΔTm in test [7] was -0.23 °C; in test [8] it was -0.56 °C.

Turning to `O=C(N1CCCC[C@H]1Cc1ccccc1)n1cc(-c2ccc(-c3ccccc3)cc2)nn1`, the ΔTm in test [1] was 0.09 °C; in test [2], 5.42 °C; in test [3], 0.51 °C; in test [4], -0.09 °C; in test [5] it was -2.39 °C; in test [6], -0.72 °C. Also, the results for the ΔTm in test [7] and in test [8] were -1.72 °C and 1.36 °C, respectively.

On to `Nc1cc2c3c(c1)C(c1ccccc1)=N[C@@H](NC(=O)c1cccnc1)C(=O)N3CC2`, for which the ΔTm is 0.6 °C in test [1]; -0.29 °C in test [2]; 0.3 °C in test [3]; -0.17 °C in test [4]; -0.38 °C in test [5]; 0.37 °C in test [6]. The ΔTm in test [7] was -2.21 °C; in test [8], -0.79 °C.

With `N#Cc1ccc(N2N=C3c4ccc(C(=O)O)cc4CC[C@@H]3[C@@H]2C2CCCC2)cc1Cl`, the ΔTm is -2.47 °C in test [1]; 0 °C in test [2]; -2.04 °C in test [3]; -4.9 °C in test [4]; 0 °C in test [5]; -9.49 °C in test [6]. For the same compound, the ΔTm came out at 0.42 °C in test [7] and 1.43 °C in test [8].

As to `C/C(=N\NC(=O)c1cccc(S(=O)(=O)N2CCOCC2)c1)c1cc(Cl)ccc1O`, the ΔTm in test [1] was 0.81 °C; in test [2], -2.01 °C; in test [3], 0.83 °C; in test [4], 0.6 °C; in test [5] it was 1.53 °C; in test [6] it was 0.14 °C. Further, the ΔTm in test [7] was -0.56 °C; in test [8], 2.31 °C.

Turning to `Fc1ccc(C(OCCN2CCN(CCCc3ccccc3)CC2)c2ccc(F)cc2)cc1`, the ΔTm in test [1] was 0.53 °C; in test [2], -4.03 °C; in test [3], -0.37 °C; in test [4], -0.45 °C; in test [5], -0.66 °C; in test [6], 0.05 °C. Besides, the ΔTm was -2.65 °C in test [7] and -0.53 °C in test [8].

Take `CN1[C@@H]2CC[C@H]1C[C@@H](OC(c1ccc(F)cc1)c1ccc(F)cc1)C2`: the ΔTm in test [1] is 0.58 °C; in test [2], -2.87 °C; in test [3], 0.08 °C; in test [4], -0.16 °C; in test [5], -0.54 °C; in test [6], 0.11 °C. Moreover, the results for the ΔTm in test [7] and in test [8] were -2.6 °C and -0.2 °C, respectively.

As for `O=C(O)C1=CCCN(CCOC(c2ccc(C(F)(F)F)cc2)c2ccc(C(F)(F)F)cc2)C1`, the ΔTm in test [1] was 0.71 °C; in test [2] it was -3.83 °C; in test [3], -0.13 °C; in test [4], -0.26 °C; in test [5] it was -0.54 °C; in test [6], 0.12 °C. Also, the ΔTm in test [7] was -2.7 °C; in test [8], 0.08 °C.

For the compound `O=C1C(P(=O)(O)O)CC(O)N1O` (stereo not given), the ΔTm was 0.12 °C in test [1]; 0.66 °C in test [2]; -0.03 °C in test [3]; -0.38 °C in test [4]; -0.77 °C in test [5]; 0.16 °C in test [6]. In addition, the ΔTm was -2.18 °C in test [7] and -0.46 °C in test [8].

Take `C=Cc1cc(C(=O)Nc2ccc(C(=N)N)cc2)c(-c2ccc(C(=O)NCC3CC3)nc2C(=O)O)cc1OC`: the ΔTm in test [1] is 0.26 °C; in test [2], -1.29 °C; in test [3], 0.57 °C; in test [4], 0.02 °C; in test [5], -0.41 °C; in test [6], 0.21 °C. For the same compound, the ΔTm in test [7] is -1.17 °C; in test [8], 0.42 °C.

`O=C1Cc2cc(C(=O)N[C@@H]3C[C@H]4CC[C@@H](C3)N4S(=O)(=O)CC3CCN(CCCC(F)(F)F)CC3)c(Cl)cc2N1`: the ΔTm is -0.02 °C in test [1]; -1.65 °C in test [2]; 0.34 °C in test [3]; 0.08 °C in test [4]; -1.14 °C in test [5]; -0.31 °C in test [6]. Besides, the ΔTm in test [7] was -0.32 °C; in test [8], -1.38 °C.

As for `C[C@]12CC[C@@H]3c4ccc(O)cc4C[C@@H](CCCCCCCCC[S+]([O-])CCCC(F)(F)C(F)(F)F)[C@H]3[C@@H]1CC[C@@H]2O` (stereo not given in full), the ΔTm in test [1] is -4.09 °C; in test [2], -2.93 °C; in test [3] it was 0 °C; in test [4], -4.77 °C; in test [5], 0.72 °C; in test [6] it was -12 °C. Besides, the ΔTm in test [7] was -0.16 °C.

Take `CC(C)=C[C@H]1C[C@H](C)[C@]2(CC[C@]3(C)C[C@H]4[C@H](C(=O)C[C@@]4(C)O)/C(C=O)=C\C[C@H]32)O1`: the ΔTm in test [1] was -0.34 °C; in test [2], -1.06 °C; in test [3] it was -0.29 °C; in test [4], -0.36 °C; in test [5], -0.53 °C; in test [6], -0.16 °C. Besides, the ΔTm in test [7] and in test [8] was -1.12 °C each time.

As to `CS(=O)(=O)Nc1ccc(-c2coc3cc(OCc4cccc(C(=O)O)c4)ccc3c2=O)cc1`, the ΔTm in test [1] was -0.03 °C; in test [2] it was 0.08 °C; in test [3] it was 0.07 °C; in test [4], -0.49 °C; in test [5], -0.46 °C; in test [6], 0.64 °C. Also, the ΔTm in test [7] is -0.26 °C; in test [8], 0.89 °C.

(Values after ChEMBL document CHEMBL5724796, “Tm Shift (DSF) assay results for EUbOPEN Chemogenomics Library” (2024).)
